Results filed as inconclusive are left out. A number with no mark means an inactive call. Calls follow the shape of the dose curve; as a rule, active = well fitted cell-killing curve with a large enough effect; inconclusive = small, poorly fitted or top-dose-only effect, or effect the other way; inactive = no such curve, though single readings can be large or run the other way.
Assay: qHTS assay to identify small molecule inhibitors of chordoma cells - UCH-1 (AID 1259355); also: nearly all actives have a fitted effect of over 55% in size
Settings: UCH-1 chordoma viability, CellTiter-Glo, 48 h, combination, with auranofin plus four topoisomerase inhibitors; series mostly up to 46.1 µM; activity, negative = inhibition: at the top concentration
Text: NIH Chemical Genomics Center [NCGC]
Chordoma is a rare and slow growing tumor that can occur anywhere along the spine, from the base of the skull to the tailbone. Current treatment options for chordoma is surgery and radiation therapy for those who are not candidates for surgery. But chordomas tend to return in the same location or surrounding areas of the original tumor after surgery and/or radiation. Chemotherapy can slow down the progression of the tumor. As chordoma is slow growing, the general cytotoxic agents that kill fast growing cells are ineffective, and some patients have been reported to respond to molecularly targeted drugs.
NCATS Pharmaceutical Collection (NPC) containing approximately 3000 clinically approved and investigational drugs were used to screen at 15 concentrations in a chordoma cell lines, UCH-1, to identify small molecule compounds that can inhibit chordoma cell growth.
NCGC Assay Protocol Summary:
Human chordoma cell line UCH-1 was dispensed at 800 per well in 4uL of culture medium into white solid bottom 1536-well plates (Corning Life Sciences, Corning, NY) using a Multidrop Combi (Thermo Scientific, Waltham, MA) dispenser. The assay plates were incubated at 37 C and 5% CO2 for an overnight, and then 23nL of compounds dissolved in DMSO and positive control were transferred using a Pintool station (Wako, San Diego, CA). Compound treatment was followed by the addition of 1uL of the combination compounds (1uM Auranofin, 500nM each of Camptothecin, Doxorubicin, Rubitecan, and Topotecan) and assay medium to each well of the assay plates using Flying Reagent Dispenser (FRD, Aurora Discovery, San Diego, CA). The assay plates were incubated at 37 C and 5% CO2 for 48hr. Then 5uL of CellTiter-Glo reagent (Promega Corporation, Madison, WI) was added to each well of the assay plates using FRD. After 30min incubation at room temperature, the luminescence signal was quantified using a ViewLux plate reader (PerkinElmer, Shelton, CT).
% is scaled to controls: 0 for no effect and ±100 for the full control effect.

SMILES | activity, negative = inhibition
Nc1nc2c(ncn2CCC(CO)CO)c(=O)[nH]1 | 4.54%
CC(C)(C)NCC(O)COc1ccc(NC(=O)NC2CCCCC2)cc1 (stereo not given) | -8.26%
CCCCCCCCCCCCCCCC(=O)NCCO | 10.3%
CSc1ccc2c(c1)C(N1CCN(C)CC1)Cc1ccccc1S2 (stereo not given) | -27.2%
C[C@H](N)[C@H](O)c1cccc(O)c1 | -9.45% [at 20.6 µM]
Cc1ncc([N+](=O)[O-])n1CC(O)CCl (stereo not given) | -7.15% [at 20.6 µM]
NS(=O)(=O)c1cc2c(cc1C(F)(F)F)NC(Cc1ccccc1)NS2(=O)=O (stereo not given) | -28.3% [at 20.6 µM]
CC1=C(C/C=C(\C)CCC[C@H](C)CCC[C@H](C)CCCC(C)C)C(=O)c2ccccc2C1=O | -32.1%
C[C@H]1O[C@H](O[C@H]2[C@H](O)[C@@H](O)[C@@H](O[C@H]3[C@H](O)[C@@H](O)[C@H](O)O[C@@H]3CO)O[C@@H]2CO)[C@H](O)[C@@H](O)[C@@H]1N[C@H]1C=C(CO)[C@@H](O)[C@H](O)[C@H]1O | -8.78%
Nc1ccc(S(=O)(=O)Nc2ccccc2)cc1 | -18.7%
CCCCCCCCCCCCCCCCCCOCC(O)CO (stereo not given) | -10.2%
O=Cc1ccccc1C=O | -26.8%
O=C1NS(=O)(=O)c2ccccc21 | -23.3%
O=C(O)Cc1sc(-c2ccccc2)nc1-c1ccc(Cl)cc1 | -13%
[O-][n+]1cccc(CO)c1 | -0.292%
O=C1O[C@H](CO)[C@@H](O)[C@H](O)[C@H]1O | -13.9%
CCN(CC)CCCC(C)Nc1c2ccc(Cl)cc2nc2ccc(OC)cc12 (stereo not given) | -13%
O=C1O[C@H]([C@@H](O)CO)C(O)=C1O | -18.4%
COc1ccc2cc1Oc1cc3c(cc1OC)CC[N+](C)(C)[C@H]3Cc1ccc(cc1)Oc1c(OC)c(OC)cc3c1[C@@H](C2)[N+](C)(C)CC3 | -1.39%
N[C@@H](CSSC[C@H](N)C(=O)O)C(=O)O | -1.05%

SMILES | activity, negative = inhibition
CN1CCOC(c2ccccc2)c2ccccc2C1 (stereo not given) | 14.4% [at 20.6 µM]
CC1(C)Oc2ccc(C#N)cc2[C@@H](N2CCCC2=O)[C@@H]1O | 1.54%
c1ccc2c(CC3=NCCN3)cccc2c1 | -13.6%
CCOC(=O)c1ccc(O)cc1 | -10.1%
CCOC(=O)[C@H](CCc1ccccc1)N[C@@H](C)C(=O)N1C(=O)N(C)C[C@H]1C(=O)O | -4.23%
O=C(O)[C@@H]1CSCN1 | -3.14%
C[C@@H]1C[C@H]2[C@@H]3C[C@H](F)C4=CC(=O)C=C[C@]4(C)[C@@]3(F)[C@@H](O)C[C@]2(C)[C@@]1(O)C(=O)CO | -6.59% [at 20.6 µM]
O=C(O)c1ccccc1-c1ccc(C(F)(F)F)cc1 | -16.1%
O=S(=O)(O)NC1CCCCC1 | -2.34%
Cc1cc(O)cc2c1O[C@](C)(CCC[C@H](C)CCC[C@H](C)CCCC(C)C)CC2 | -13.6%
Nc1ncnc2c1ncn2[C@@H]1O[C@H](CO)[C@@H](O)[C@H]1O | 25.4%
COC(=O)C1=C(C)NC(C)=C(C(=O)OC)C1c1ccccc1[N+](=O)[O-] | -10.6%
O=C1c2c(O)cccc2Cc2cccc(O)c21 | -20.5%
CCN(CC)CCNC(=O)c1cc(Cl)c(N)cc1OC | -14.1%
NCC(=O)CCC(=O)O | -12.5%
COc1ccc2cc1Oc1ccc(cc1)C[C@H]1c3c(cc4c(c3Oc3cc5c(cc3OC)CCN(C)[C@@H]5C2)OCO4)CCN1C | -13.6% [at 1.88 µM]
CCC(=O)c1ccc(O)cc1 | -2.67%
Cc1cc(N)c2ccccc2[n+]1CCCCCCCCCC[n+]1c(C)cc(N)c2ccccc21 | -38% [at 20.6 µM]
CCCCN1CCCC[C@H]1C(=O)Nc1c(C)cccc1C | -24.9%
CN1[C@@H]2CC[C@H]1CC(OC(=O)C(O)c1ccccc1)C2 (stereo not given in full) | -4.23%

— PubChem BioAssay (NCATS)
